# Test results from PubChem BioAssay (NCATS).
# Values joined by “and” are separate entries in the source; they are usually repeats but may differ in a detail not shown here. Equal entries are not always repeated. Results filed as inconclusive are left out. Active and inactive are the calls of the source. Calls come from the whole dose curve; as a rule, active = well fitted curve in the direction sought with a large enough effect; inconclusive = small, poorly fitted or top-dose-only effect, or another doubt; inactive = no such curve, though single readings can be large; an effect the other way counts as inactive or inconclusive.
# Experiments:
# [1] = Primary qHTS for inhibitors of nuclear receptor binding SET domain protein 2 (NSD2) in an isogenic RCH-ACV NSD2 p.E1099K mutant (9B) (AID 1645876); details: RCH-ACV NSD2 E1099K (9B) viability, CellTiter-Glo, 72 h; series mostly up to 44.9 µM
# [2] = Primary qHTS for inhibitors of nuclear receptor binding SET domain protein 2 (NSD2) in an RCH-ACV wild type WT cells (2C) (AID 1645877); details: RCH-ACV (leukaemia line) NSD2 WT (2C) viability, CellTiter-Glo, 72 h; series mostly up to 44.9 µM
# Note: nearly all actives have a fitted effect of over 70% in size.
# Potency is the fitted concentration of half-maximal effect.
Structure (SMILES),Potency [1],Potency [2]
COC(CCc1ccc(O)cc1)CC(=O)CCc1ccc(O)cc1 (centres undefined),5.67 µM (active),8.98 µM (active)
CC1(CO)CC2C(O)C3=C(CC(C)(O)C2C1)C(=O)OC3 (centres undefined),inactive,inactive
COCCNCc1ccc(-c2cc3nccc(Oc4ccc(NC(=O)C5(C(=O)Nc6ccc(F)cc6)CC5)cc4F)c3s2)nc1,2.9 µM (active),2.63 µM (active)
COc1cc([C@H]2O[C@H](c3cc(OC)c4c(c3)OCO4)[C@H](C)[C@H]2C)cc(OC)c1OC,3.55 µM (active),3.55 µM (active)
COc1ccc(C2=NC(c3ccc(Cl)cc3)C(c3ccc(Cl)cc3)N2C(=O)N2CCNC(=O)C2)c(OC(C)C)c1 (centres undefined),5.78 µM (active),2.58 µM (active)
C=C(C)C(=O)O[C@H]1[C@H]2C(=C)C(=O)O[C@@H]2/C=C(\CO)CC/C=C(/C=O)[C@@H]1O,12.7 µM (active),4.5 µM (active)
C=CS(=O)(=O)NC1CCN(C(=O)CNc2cc(I)c(Cl)cc2OC)CC1,4.59 µM (active),3.25 µM (active)
COc1ccc(C(=O)O[C@H]2C=COC=C3C=C4C(=O)N(C)C(=S)C(=O)N4[C@@H]32)cc1Oc1cc(C=O)ccc1O,6.32 µM (active),2.82 µM (active)
CCCCCCOC(=O)/N=C(\N)c1ccc(NCc2nc3cc(C(=O)N(CCC(=O)OCC)c4ccccn4)ccc3n2C)cc1,20.5 µM (active),16.3 µM (active)
Nc1c(S(=O)(=O)c2ccccc2)c2nc3ccccc3nc2n1-c1ccc(F)cc1,inactive,inactive
CC[C@@H](C)[C@@H]1OC2(C=C[C@H]1C)C[C@@H]1C[C@H](C/C=C(\C)[C@H](O[C@H]3C[C@H](OC)[C@H](O[C@H]4C[C@H](OC)[C@H](NC(C)=O)[C@H](C)O4)[C@H](C)O3)[C@H](C)/C=C/C=C3\CO[C@H]4[C@H](O)C(C)=C[C@@H](C(=O)O1)[C@@]34O)O2 (some centres undefined),8.01 µM (active),5.05 µM (active)
COc1cc(O)cc(OC2OC(CO)C(O)C(O)C2O)c1 (centres undefined),inactive,inactive
CC(C)=CCC/C(C)=C/COCC1OC(n2ccc(=O)[nH]c2=O)C(O)C1O (centres undefined),4.01 µM (active),2.01 µM (active)
C/C=C(\C)C(=O)O[C@H]1C=CC(=O)O[C@H]1/C=C/[C@@H](O)[C@H](C)O,16.3 µM (active),5.78 µM (active)
CN1CCN(S(=O)(=O)c2ccc(-c3cnc(N)c(C(=O)Nc4cccnc4)n3)cc2)CC1,0.317 µM (active),0.317 µM (active)
Cc1nc(NC(=O)N2CCCC2C(N)=O)sc1-c1ccnc(C(C)(C)C(F)(F)F)c1 (centres undefined),2.35 µM (active),2.63 µM (active)
CC(=O)O[C@@H]1C[C@@]23C[C@@]24CC[C@H](O[C@@H]2OC[C@H](O)[C@H](O)[C@H]2O)C(C)(C)[C@@H]4CC[C@H]3[C@]2(C)[C@@H](O)C34O[C@H](C[C@@H](C)[C@@H]3[C@@]12C)[C@@H](C(C)(C)O)O4,inactive,inactive
Cc1nc2ccc(-n3ncc(C(=O)c4cc5ccccc5[nH]4)c3N)cc2[nH]1,3.25 µM (active) and 2.63 µM (active),7.28 µM (active) and 4.17 µM (active)
O=C(Nc1cccc(C(F)(F)F)c1)Nc1ccc(Br)cc1-c1nn[nH]n1,inactive,inactive
O=C(O)C1=CO[C@@H](O[C@@H]2O[C@H](CO)[C@@H](O)[C@H](O)[C@H]2O)[C@@H]2C(CO)=CC[C@H]12,inactive,inactive
CN1CCN(C2CCN(C(=O)Nc3cc(Oc4ccc(NC(=O)C5(C(=O)Nc6ccc(F)cc6)CC5)c(F)c4)ccn3)CC2)CC1,6.49 µM (active) and 11.8 µM (active),7.28 µM (active) and 10.5 µM (active)
CCC(C)CC(=O)OC1C(=O)C(CO)=CC(O)C1C(C)C (centres undefined),2.58 µM (active),2.9 µM (active)
COc1ccc(C2(N(C)C(=O)c3ccc(NC(=O)c4ccco4)cc3)CCOCC2)cc1,inactive,inactive
C[C@H](Nc1ncnc2nc[nH]c12)c1cc2cccc(Cl)c2c(=O)n1-c1ccccc1,4.09 µM (active) and 372 nM (active),7.28 µM (active) and 4.68 µM (active)
Nc1nc2c(nc(Br)n2[C@@H]2O[C@@H]3COP(=O)(O)O[C@H]3[C@H]2O)c(=O)[nH]1,inactive,inactive
C[C@@H]1O[C@@H](O[C@H]2[C@H](OC(=O)[C@]34CCC(C)(C)C[C@H]3C3=CCC5[C@@]6(C)C[C@H](O)[C@H](O[C@@H]7O[C@H](CO)[C@@H](O)[C@H](O)[C@H]7O)[C@](CO)(C(=O)O)C6CC[C@@]5(C)[C@]3(C)C[C@H]4O)OC[C@H](O)[C@@H]2O)[C@H](O)[C@H](O)[C@H]1O[C@@H]1OC[C@@H](O)[C@H](O[C@@H]2OC[C@](O)(CO)[C@H]2O)[C@H]1O (some centres undefined),0.772 µM (active),0.547 µM (active)

Structure (SMILES),Potency [1],Potency [2]
COc1cc(N2CCC(N3CCN(C)CC3)CC2)ccc1Nc1ncc(Cl)c(Nc2ccccc2P(C)(C)=O)n1,3.65 µM (active) and 1.05 µM (active),4.09 µM (active) and 1.48 µM (active)
C=C1CC[C@H]2C(=C)CC[C@H]3C(=C)C(=O)O[C@@H]3[C@@H]12,16.3 µM (active),10.3 µM (active)
NC(=O)c1cnc(N[C@@H]2CCCC[C@H]2N)nc1Nc1cccc(-n2nccn2)c1,0.649 µM (active),0.459 µM (active)
CC(C)n1cnc2c(-c3cnc(N)nc3)nc(N3CCOCC3)nc21,0.159 µM (active),0.224 µM (active)
C=C1C(=O)O[C@@H]2C[C@H](C)[C@@H]3CC(=O)[C@H](O)[C@@]3(C)C[C@H]12,20.5 µM (active),10.3 µM (active)
CC(C)CC(=O)c1c(O)cc2c(c1O)C(CC(C)C)C1=C(O2)C(C)(C)C(=O)C(C)(C)C1=O (centres undefined),10 µM (active),7.96 µM (active)
CC(=O)O[C@@H]1[C@@H](OC(C)=O)[C@H](C)O[C@@H](O[C@H]2[C@@H]3C=CO[C@@H](O[C@@H]4O[C@H](CO)[C@@H](O)[C@H](O)[C@H]4O)[C@@H]3[C@@]3(CO)O[C@@H]23)[C@@H]1OC(=O)/C=C/c1ccccc1,6.82 µM (active),4.83 µM (active)
Cc1c(C2=CCN(C(=O)N(C)C(C)C)CC2)nnn1-c1cccnc1F,inactive,inactive
C/C=C(\C)C(=O)O[C@H]1C=C(CO)C(=O)[C@H](OC(C)=O)[C@H]1C(C)C,2.84 µM (active),2.84 µM (active)
Cc1ccc(C(C)C)c(O[C@@H]2O[C@H](CO)[C@@H](O)[C@H](O)[C@H]2O)c1,inactive,inactive
CCC(CC)(NC(=O)C(C)C)C(=O)N[C@@H](CCCN=C(N)N)C(=O)NC1(C(=O)NC(c2ccc(F)cc2)c2ccc(F)cc2)CCCC1,inactive,inactive
Cn1ncnc1[C@H]1c2n[nH]c(=O)c3cc(F)cc(c23)N[C@@H]1c1ccc(F)cc1,200 nM (active) and 148 nM (active),28.2 nM (active) and 66.1 nM (active)
C=C1C(=O)O[C@@H]2/C=C(/C)[C@@H](OC(C)=O)C/C=C(\C)C[C@@H](OC(=O)/C(=C/CO)CO)[C@@H]12,7.09 µM (active),3.17 µM (active)
CC1CCC/C=C/C(=O)c2c(O)cc(O)cc2CC(=O)O1 (centres undefined),2.9 µM (active),2.05 µM (active)
CCC(CC)Nc1nc(C)c(-c2ccc(OC(F)(F)F)cc2OC)nc1OC,inactive,inactive
C/C(=C/CO)CCC1C(C)CCC2C(C)(C)CCCC12C (centres undefined),inactive,inactive
CC(=O)O[C@@]12CO[C@@H]1C[C@H](O)[C@@]1(C)C(=O)[C@H](O)C3=C(C)[C@@H](OC(=O)[C@H](O)[C@@H](NC(=O)OC(C)(C)C)c4ccccc4)C[C@@](O)([C@@H](OC(=O)c4ccccc4)C12)C3(C)C (some centres undefined),0.004 µM (active),0.0032 µM (active)
COc1ccnc(CS(=O)c2nc3cc(OC(F)F)ccc3[nH]2)c1OC (centres undefined),inactive,inactive
COC1CC(O[C@H]2CC[C@]3(C)C4CC[C@]5(C)C(C6=CC(=O)OC6)=CCC56OC46CC[C@@H]3C2)OC(C)C1O[C@@H]1O[C@H](CO[C@@H]2O[C@H](CO)[C@@H](O)[C@H](O)[C@H]2O)[C@@H](O)[C@H](O)[C@H]1O (some centres undefined),1.54 µM (active),2.75 µM (active)
O=S(=O)(NCc1cccc2ccccc12)c1cc(Cl)c(Oc2cccc(N3CCNCC3)c2)s1,7.28 µM (active),5.78 µM (active)
Cc1nc(NC(=O)N2CCC[C@H]2C(N)=O)sc1-c1ccnc(C(C)(C)C(F)(F)F)c1,1.63 µM (active) and 2.63 µM (active),1.63 µM (active) and 2.95 µM (active)
CC(O)(C(=O)C1CC1(CO)COC1OC(CO)C(O)C(O)C1O)C1C(O)CC2C3CC=C4CC(O)CC(O)C4(C)C3C(O)CC21C (centres undefined),0.342 µM (active),0.383 µM (active)
CCc1cc(C(N)=O)ccc1-n1nc(C(C)C)c2c(-n3cnc(-c4cnn(C)c4)c3)ccnc21,1.18 µM (active),1.05 µM (active)
CC(=O)OC[C@]12[C@H](OC(C)=O)C(=O)[C@@H]3[C@@H](O)[C@@]14O[C@@]3(C)COC(=O)c1cccnc1[C@@H](C)[C@H](C)C(=O)O[C@@H]([C@H](O)[C@@H]2OC(C)=O)[C@]4(C)O,5.41 µM (active),5.41 µM (active)
C=C1CC2OC(=O)C(=C)C2C(OC(=O)/C(C)=C\C)CC2(C)OC1=CC2=O (centres undefined),2.01 µM (active),1.01 µM (active)
COC(=O)N1CCC(n2ncc3c(N4CCOCC4)nc(-c4ccc(NC(=O)NC5CC5)cc4)nc32)CC1,0.0817 µM (active),0.115 µM (active)
